# Measured values: the supplement of paper PMC8728848
# This is one part of a sample in which the strongest signals are shown more often than they occur.
# B1: FaeGab (Escherichia coli) (protein)
# chain: WMTGDFNGSVDIGGSITADDYRQKWEWKVGTGLNGFGNVLNDLTNGGTKLTITVTGNKPILLGRTKEAFATPVSGGVDGIPQIAFTDYEGASVKLRNTDGETNKGLAYFVLPMKNAEGTKVGSVKVNASYAGVFGKGGVTSADGELFSLFADGLRAIFYGGLTTTVSGAALTSGSAAAARTELFGSLSRNDILGQIQRVNANITSLVDVAGSYREDMEYTDGTVVSAAYALGIANGQTIEATFNQAVTTSTQWSAPLNVAITYY
# B2: MIC1 (Toxoplasma gondii), O00834 (protein)
# chain: VGPEAYGEASHSHSPASGRYIQQMLDQRCQEIAAELCQSGLRKMCVPSSRIVARNAVGITHQNTLQWRCFDTASLLESNQENNGVNCVDDCGHTIPCPGGVHRQNSNHATRHEILSKLVEEGVQRFCSPYQASANKYCNDKFPGTIARRSKGFGNNVEVAWRCYEKASLLYSVYAECASNCGTTWYCPGGRRGTSTELDKRHYTEEEGIRQAIGSVDSPCSEVEVCLPKDENPPLCLDESGQISRT
# Key:
# Assay in all cases: glycan array binding signal (z-score within array); higher = stronger binding
# Conditions in all cases: glycan notation: IUPAC condensed, linker removed
# [1] = biological target: Fuc(a1-2)Gal(b1-4)[Fuc(a1-3)]GlcNAc(b1-3)Gal(b1-4)[Fuc(a1-3)]GlcNAc(b1-3)Gal(b1-4)[Fuc(a1-3)]GlcNAc
# How it was run: (§1)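 Negative Z-scores can be read as non-binding. The Z-score is calculated within each array and then averaged across arrays of one protein sequence at different concentrations or buffers and across linkers. Arrays, 3228 in all, were curated from the Consortium for Functional Glycomics database and kept only where the protein sequence was available.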
# [2] = biological target: Gal(a1-3)Gal
# How it was run: as §1
# [3] = biological target: Gal(b1-3)GlcNAc(b1-3)Gal(b1-4)GlcNAc
# How it was run: as §1
# [4] = biological target: Gal3S(b1-3)GlcNAc
# How it was run: as §1
# [5] = biological target: Gal6S(b1-4)GlcNAc
# How it was run: as §1
# [6] = biological target: Glc(a1-4)Glc
# How it was run: as §1
# [7] = biological target: Glc(a1-6)Glc(a1-6)Glc
# How it was run: as §1
# [8] = biological target: Glc(b1-4)Glc
# How it was run: as §1
# [9] = biological target: GlcNAc(b1-4)GlcNAc(b1-4)GlcNAc
# How it was run: as §1
# [10] = biological target: Man(a1-2)Man(a1-2)Man(a1-6)[Man(a1-3)]Man
# How it was run: as §1
# [11] = biological target: Neu5Ac(a2-3)Gal
# How it was run: as §1
# [12] = biological target: Neu5Ac(a2-3)[Neu5Ac(a2-6)]GalNAc
# How it was run: as §1
# [13] = biological target: Neu5Ac(a2-6)Gal(b1-4)GlcNAc(b1-3)Gal(b1-4)[Fuc(a1-3)]GlcNAc(b1-3)Gal(b1-4)[Fuc(a1-3)]GlcNAc
# How it was run: as §1
# [14] = biological target: Neu5Ac(a2-8)Neu5Ac(a2-8)Neu5Ac(a2-8)Neu5Ac(a2-3)[GalNAc(b1-4)]Gal(b1-4)Glc
# How it was run: as §1
# [15] = biological target: Neu5Ac(b2-6)Gal(b1-4)GlcNAc
# How it was run: as §1
# [16] = biological target: Neu5Gc(a2-6)Gal(b1-4)GlcNAc
# How it was run: as §1
# [17] = biological target: Fuc(a1-2)Gal(b1-4)[Fuc(a1-3)]GlcNAc(b1-3)Gal(b1-4)Glc
# How it was run: as §1
# [18] = biological target: Fuc(a1-2)[Gal(a1-3)]Gal(b1-4)GlcNAc(b1-3)Gal(b1-4)Glc
# How it was run: as §1
# [19] = biological target: Fuc(a1-3)[Gal3S(b1-4)]Glc
# How it was run: as §1
# [20] = biological target: Fuc(a1-6)GlcNAc
# How it was run: as §1
# [21] = biological target: Gal(b1-4)GlcNAc(b1-3)[Gal(b1-4)GlcNAc(b1-6)]Gal(b1-4)GlcNAc(b1-3)[Gal(b1-4)GlcNAc(b1-6)]Gal(b1-4)GlcNAc(b1-3)[Gal(b1-4)GlcNAc(b1-6)]Gal(b1-4)GlcNAc(b1-3)[Gal(b1-4)GlcNAc(b1-6)]Gal(b1-4)GlcNAc(b1-3)Gal(b1-4)Glc
# How it was run: as §1
# [22] = biological target: Glc(b1-3)Glc(b1-3)Glc(b1-3)Glc(b1-3)Glc(b1-3)Glc(b1-3)Glc
# How it was run: as §1
# [23] = biological target: Glc(b1-4)Glc(b1-4)Glc(b1-4)Glc(b1-4)Glc(b1-4)Glc(b1-4)Glc(b1-4)Glc(b1-4)Glc
# How it was run: as §1
# [24] = biological target: Glc(b1-4)Glc(b1-4)Glc(b1-4)Glc(b1-4)Glc(b1-4)Glc(b1-4)Glc(b1-4)Glc(b1-4)Glc(b1-4)Glc
# How it was run: as §1
# [25] = biological target: GlcNAc(a1-4)Gal(b1-3)[Fuc(a1-2)]Gal
# How it was run: as §1
# [26] = biological target: Kdn(a2-3)[GalNAc(b1-4)]Gal(b1-3)GlcNAc
# How it was run: as §1
# [27] = biological target: Man(a1-6)Man
# How it was run: as §1
# [28] = biological target: Neu5Ac(a2-3)Gal(b1-4)GlcNAc(b1-2)Man(a1-3)[Neu5Ac(a2-3)Gal(b1-4)GlcNAc(b1-2)Man(a1-6)]Man(b1-4)GlcNAc(b1-4)[Fuc(a1-6)]GlcNAc
# How it was run: as §1
# [29] = biological target: Neu5Ac(a2-3)Gal(b1-4)GlcNAc6S(b1-3)Gal6S(b1-3)GlcNAc6S
# How it was run: as §1
# [30] = biological target: Neu5Ac(a2-3)Gal(b1-4)[Fuc(a1-3)]GlcNAc(b1-3)Gal(b1-4)Glc
# How it was run: as §1
# [31] = biological target: Neu5Ac(a2-3)Gal6S(b1-4)[Fuc(a1-3)]GlcNAc6S(b1-3)Gal(b1-4)Glc
# How it was run: as §1
# [32] = biological target: Neu5Ac(a2-3)[GalNAc(b1-4)]Gal(b1-3)GalNAc(b1-4)[Neu5Ac(a2-3)]Gal(b1-4)Glc
# How it was run: as §1
# [33] = biological target: Neu5Ac(a2-3)[GalNAc(b1-4)]Gal(b1-4)Glc
# How it was run: as §1
# [34] = biological target: Neu5Ac(a2-6)Gal(b1-4)Glc
# How it was run: as §1
# [35] = biological target: Neu5Ac(a2-8)Neu5Ac(a2-3)Gal(b1-3)GalNAc(b1-4)[Neu5Ac(a2-8)Neu5Ac(a2-3)]Gal(b1-4)Glc
# How it was run: as §1
# [36] = biological target: Neu5Gc(a2-3)Gal(b1-3)GlcNAc(b1-3)Gal(b1-4)Glc
# How it was run: as §1
# [37] = biological target: Neu5Gc(a2-3)[GalNAc(b1-4)]Gal
# How it was run: as §1
# [38] = biological target: Neu5Gc(a2-6)Gal(b1-3)GlcNAc(b1-3)Gal(b1-4)Glc
# How it was run: as §1
# [39] = biological target: Neu5Gc(a2-6)Gal(b1-4)GlcNAc(b1-2)Man(a1-3)[Neu5Gc(a2-6)Gal(b1-4)GlcNAc(b1-2)Man(a1-6)]Man(b1-4)GlcNAc(b1-4)GlcNAc
# How it was run: as §1
# [40] = biological target: Neu5Gc(a2-6)GalNAc
# How it was run: as §1
# [41] = biological target: Xyl(a1-6)Glc(b1-4)[Xyl(a1-6)]Glc(b1-4)[Xyl(a1-6)]Glc(b1-4)Glc
# How it was run: as §1
binder,measurement,setting,value
B1,glycan array binding signal (z-score),[1],-0.302
same,glycan array binding signal (z-score),[2],0.089
same,glycan array binding signal (z-score),[3],-0.347
same,glycan array binding signal (z-score),[4],-0.012
same,glycan array binding signal (z-score),[5],-0.201
same,glycan array binding signal (z-score),[6],8.87
same,glycan array binding signal (z-score),[7],10.2
same,glycan array binding signal (z-score),[8],4.4
same,glycan array binding signal (z-score),[9],0.132
same,glycan array binding signal (z-score),[10],1.91
same,glycan array binding signal (z-score),[11],-0.477
same,glycan array binding signal (z-score),[12],-0.489
same,glycan array binding signal (z-score),[13],-0.433
same,glycan array binding signal (z-score),[14],-0.352
same,glycan array binding signal (z-score),[15],-0.473
same,glycan array binding signal (z-score),[16],-0.5
B2,glycan array binding signal (z-score),[17],-0.296
same,glycan array binding signal (z-score),[18],-0.253
same,glycan array binding signal (z-score),[19],-0.041
same,glycan array binding signal (z-score),[20],-0.287
same,glycan array binding signal (z-score),[21],-0.287
same,glycan array binding signal (z-score),[22],-0.287
same,glycan array binding signal (z-score),[8],-0.287
same,glycan array binding signal (z-score),[23],-0.287
same,glycan array binding signal (z-score),[24],-0.287
same,glycan array binding signal (z-score),[25],-0.299
same,glycan array binding signal (z-score),[26],-0.274
same,glycan array binding signal (z-score),[27],-0.312
same,glycan array binding signal (z-score),[28],2.46
same,glycan array binding signal (z-score),[29],4.52
same,glycan array binding signal (z-score),[30],0.087
same,glycan array binding signal (z-score),[31],2.46
same,glycan array binding signal (z-score),[32],1.29
same,glycan array binding signal (z-score),[33],2.98
same,glycan array binding signal (z-score),[34],-0.342
same,glycan array binding signal (z-score),[35],-0.411
same,glycan array binding signal (z-score),[36],2.33
same,glycan array binding signal (z-score),[37],4.78
same,glycan array binding signal (z-score),[38],2.08
same,glycan array binding signal (z-score),[39],0.198
same,glycan array binding signal (z-score),[40],4.8
same,glycan array binding signal (z-score),[41],-0.287
